Where a name gives a salt, the structure may show the parent alone. The campaign covered roughly 1,700 compounds. About 15 (0.9%) showed activity. The sample holds actives, similar compounds and a random draw of the others, so the mix is not that of the screen.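 Rule for the calls: active = infection cut by 80% or more with cell growth above 90% in both runs; inactive = the rest.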

The test relates to HSV-1 strain 17 YFP-ICP4 in A549. In words: HSV-1 infection relative to DMSO (ICP4-YFP per H2B-RFP signal); higher = more viral infection (less antiviral activity), active = hit call of the paper. The conditions noted are these: 10 µM; 48 h; MOI: 0.1. As to the method:
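Selleck FDA-approved library (L1300) screened in duplicate at 10 µM on A549 H2B-mRuby cells in 384-well plates, infected with HSV-1 strain 17 YFP-ICP4 at MOI 0.1 one hour before drug addition. Imaged after 2 days at 37°C. Cell growth (H2B-RFP) and infection (ICP4-YFP) are expressed as % of DMSO-treated wells. Hits: growth >90% and infection <20% of DMSO.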
Regarding `Cc1c(O)cccc1C(=O)N[C@@H](CSc1ccccc1)[C@H](O)CN1C[C@H]2CCCC[C@H]2C[C@H]1C(=O)NC(C)(C)C` [Nelfinavir Mesylate], the HSV-1 infection was 9.57% (active). For the molecule `Cc1c(C(C)C)c(=O)n(-c2ccccc2)n1C` [Propyphenazone (4-Isopropylantipyrine)], the HSV-1 infection was 98.5% (inactive). On to `CCCCCCC(=O)O[C@H]1CC[C@H]2[C@@H]3CCC4=CC(=O)CC[C@]4(C)[C@H]3CC[C@]12C` [Testosterone Enanthate], for which the HSV-1 infection is 66.7% (inactive). Turning to `C=C[C@@H]1C[C@]1(NC(=O)[C@@H]1C[C@@H]2CN1C(=O)[C@H](C(C)(C)C)NC(=O)O[C@@H]1C[C@H]1CCCCCc1nc3ccc(OC)cc3nc1O2)C(=O)NS(=O)(=O)C1CC1` [Grazoprevir], the HSV-1 infection was 119% (inactive). In the case of `CCCCCCCCCCCCC[N+](C)(C)Cc1ccccc1` [Benzalkonium chloride] it was 65.3% (inactive); in that of `NC(=O)[C@@H](CCC(F)(F)F)N(Cc1ccc(-c2ncon2)cc1F)S(=O)(=O)c1ccc(Cl)cc1`, 95.4% (inactive).

On to `CCNC(=O)[C@@H]1CCCN1C(=O)[C@H](CCCN=C(N)N)NC(=O)[C@H](CC(C)C)NC(=O)[C@@H](C)NC(=O)[C@H](Cc1ccc(O)cc1)NC(=O)[C@H](CO)NC(=O)[C@H](Cc1c[nH]c2ccccc12)NC(=O)[C@H](Cc1cnc[nH]1)NC(=O)[C@@H]1CCC(=O)N1` [Alarelin Acetate], for which the HSV-1 infection is 90.9% (inactive). Turning to `CC1=C(C(=O)OC(C)C)C(c2cccc([N+](=O)[O-])c2)C(C(=O)OC2CN(C(c3ccccc3)c3ccccc3)C2)=C(N)N1` (stereo not given) [Azelnidipine], the HSV-1 infection was 121% (inactive).

For the molecule `O=C1/C(=C2\Nc3ccc(S(=O)(=O)O)cc3C2=O)Nc2ccc(S(=O)(=O)O)cc21` [Indigo carmine], the HSV-1 infection is 101% (inactive).

As for `C[C@@H](O)[C@H]1C(=O)N2C(C(=O)O)=C(S[C@@H]3CN[C@H](C(=O)Nc4cccc(C(=O)O)c4)C3)[C@H](C)[C@H]12` [Ertapenem sodium], the HSV-1 infection was 109% (inactive). For `CCC[C@@H]1C[C@@H](C(=O)N[C@@H]([C@H]2O[C@H](SC)[C@H](O)[C@@H](O)[C@H]2O)[C@@H](C)O)N(C)C1` [Lincomycin HCl], the HSV-1 infection was 15.9% (active). In the case of `CCC[C@@H]1C[C@@H](C(=O)N[C@@H]([C@H]2O[C@H](SC)[C@H](OP(=O)(O)O)[C@@H](O)[C@H]2O)[C@H](C)Cl)N(C)C1` [Clindamycin Phosphate] it was 125% (inactive). Consider `CCC[C@@H]1C[C@@H](C(=O)N[C@@H]([C@H]2O[C@H](SC)[C@H](O)[C@@H](O)[C@H]2O)[C@H](C)Cl)N(C)C1` [Clindamycin], for which the HSV-1 infection was 83.9% (inactive). Next, `CCC[C@@H]1C[C@@H](C(=O)N[C@@H]([C@H]2O[C@H](SC)[C@H](O)[C@@H](O)[C@H]2O)[C@@H](C)O)N(C)C1` [Lincomycin Hydrochloride Monohydrate]: 86.4% (inactive); `CCC[C@@H]1C[C@@H](C(=O)N[C@@H]([C@H]2O[C@H](SC)[C@H](O)[C@@H](O)[C@H]2O)[C@H](C)Cl)N(C)C1` [Clindamycin HCl]: 87.2% (inactive); `CC(C)C(Br)C(=O)NC(N)=O` (stereo not given) [Bromisoval]: 117% (inactive). For `N#Cc1ccc(Oc2ccc3c(c2)COB3O)cc1` [Crisaborole (AN2728)], the HSV-1 infection is 95.1% (inactive). In the case of `CNC(C)Cc1ccccc1OC` (stereo not given) [Methoxyphenamine Hydrochloride], the HSV-1 infection is 110% (inactive). Next, `Nc1nc(CC(=O)Nc2ccc(CCNC[C@H](O)c3ccccc3)cc2)cs1` [Mirabegron]: 104% (inactive); `O=C(O)CCn1c2c(c3ccccc31)C[C@H](NS(=O)(=O)c1ccc(F)cc1)CC2` [Ramatroban]: 96.2% (inactive); `O=C(NC[C@H](O)CO)c1ccncc1Nc1ccc(I)cc1F`: 34.8% (inactive). Next, `CC[C@H](C)[C@@H]1NC(=O)[C@H](Cc2ccc(O)cc2)NC(=O)[C@@H](N)CSSC[C@@H](C(=O)N2CCC[C@H]2C(=O)N[C@@H](CC(C)C)C(=O)NCC(N)=O)NC(=O)[C@H](CC(N)=O)NC(=O)[C@H](CCC(N)=O)NC1=O` [Oxytocin (Syntocinon)]: 82.7% (inactive). In the case of `CCS(=O)(=O)N1CCN(c2ccc(Nc3ncc(C(N)=O)c(NC4CC4)n3)cc2)CC1`, the HSV-1 infection was 25.3% (inactive). In the case of `CC(C)C[C@H](NC(=O)CNC(=O)[C@H](Cc1ccc(O)cc1)NC(=O)[C@H](CO)NC(=O)[C@H](Cc1c[nH]c2ccccc12)NC(=O)[C@H](Cc1cnc[nH]1)NC(=O)[C@@H]1CCC(=O)N1)C(=O)N[C@@H](CCCNC(=N)N)C(=O)N1CCC[C@H]1C(=O)NCC(N)=O` [Gonadorelin Acetate] it was 117% (inactive); in that of `NCC(=O)O` [Glycine], 95.8% (inactive). For the molecule `CCCN(CCc1cccs1)[C@H]1CCc2c(O)cccc2C1` [Rotigotine], the HSV-1 infection was 27.9% (inactive). For `CCCCCCCN(CC)CCCC(O)c1ccc(NS(C)(=O)=O)cc1` (stereo not given) [Ibutilide Fumarate], the HSV-1 infection is 84.3% (inactive). In the case of `O.O.O.O=C([O-])C1[O][Sb]2[O]C(=O)C([O]2)C(C(=O)[O-])[O][Sb]2[O]C(=O)C1[O]2.[K+].[K+]` (stereo not given) [Antimonyl potassium tartrate trihydrate] it was 80.2% (inactive); in that of `COC(=O)C1=C(C#N)NC(C)=C(C(=O)OC(C)C)C1c1cccc([N+](=O)[O-])c1` (stereo not given) [Nilvadipine], 95.1% (inactive); in that of `Cc1onc(-c2c(F)cccc2Cl)c1C(=O)N[C@@H]1C(=O)N2[C@@H]1SC(C)(C)[C@@H]2C(=O)O` [Flucloxacillin sodium], 114% (inactive).

Turning to `O=C(Nc1cccc2c(=O)cc(-c3nnn[nH]3)oc12)c1ccc(OCCCCc2ccccc2)cc1` [Pranlukast], the HSV-1 infection was 79.1% (inactive). In the case of `OB1OCc2cc(F)ccc21` [Tavaborole (AN-2690)] it was 115% (inactive); in that of `CCOc1cc(N)c(Cl)cc1C(=O)NCC1CN(Cc2ccc(F)cc2)CCO1` (stereo not given) [Mosapride Citrate], 96.7% (inactive). As for `CCOc1cc(N)c(Cl)cc1C(=O)NCC1CN(Cc2ccc(F)cc2)CCO1` (stereo not given) [Mosapride], the HSV-1 infection is 97.6% (inactive). In the case of `C[N+]1(C)[C@@H]2C[C@@H](OC(=O)C(O)(c3cccs3)c3cccs3)C[C@H]1[C@@H]1O[C@@H]12` [Tiotropium Bromide hydrate] it was 100% (inactive); in that of `CCOCCn1c(C2CCN(CCc3ccc(C(C)(C)C(=O)O)cc3)CC2)nc2ccccc21` [Bilastine], 107% (inactive).

In the case of `CC1(C)S[C@@H]2[C@H](NC(=O)Cc3ccccc3)C(=O)N2[C@H]1C(=O)O.CCN(CC)CCOC(=O)c1ccc(N)cc1` [Penicillin G Procaine], the HSV-1 infection is 120% (inactive). Take `Cc1cncc(CN2CCC(=C3c4ccc(Cl)cc4CCc4cccnc43)CC2)c1` [Rupatadine Fumarate]: the HSV-1 infection was 108% (inactive). In the case of `CO[C@H]1O[C@H](COS(=O)(=O)O)[C@@H](O[C@@H]2O[C@@H](C(=O)O)[C@@H](O[C@H]3O[C@H](COS(=O)(=O)O)[C@@H](O[C@@H]4O[C@H](C(=O)O)[C@@H](O[C@H]5O[C@H](COS(=O)(=O)O)[C@@H](O)[C@H](O)[C@H]5NS(=O)(=O)O)[C@H](O)[C@H]4O)[C@H](OS(=O)(=O)O)[C@H]3NS(=O)(=O)O)[C@H](O)[C@H]2OS(=O)(=O)O)[C@H](O)[C@H]1NS(=O)(=O)O` [Fondaparinux Sodium] it was 104% (inactive). Next, `O=c1c(-n2ccnn2)c[nH]n1-c1cc(N2CCOCC2)ncn1` [Molidustat (BAY 85-3934)]: 81.4% (inactive); `CC(C)OC(=O)[C@H](C)N[P@](=O)(OC[C@H]1O[C@@H](n2ccc(=O)[nH]c2=O)[C@](C)(F)[C@@H]1O)Oc1ccccc1` [Sofosbuvir (PSI-7977, GS-7977)]: 105% (inactive). With `CC(C)OC(=O)[C@H](C)N[P@](=O)(CO[C@H](C)Cn1cnc2c(N)ncnc21)Oc1ccccc1` [Tenofovir Alafenamide (GS-7340)], the HSV-1 infection was 2.77% (active). In the case of `CC(C)OC(=O)OCOP(=O)(CO[C@H](C)Cn1cnc2c(N)ncnc21)OCOC(=O)OC(C)C` [Tenofovir Disoproxil Fumarate] it was 86.9% (inactive).

As for `CCN(C(=O)c1c(O)c2c(Cl)cccc2n(C)c1=O)c1ccccc1` [Laquinimod], the HSV-1 infection was 117% (inactive). Next, `CC(=O)Nc1cccc(-n2c(=O)n(C3CC3)c(=O)c3c(Nc4ccc(I)cc4F)n(C)c(=O)c(C)c32)c1`: 43.8% (inactive); `Cc1ccccc1C(=O)Nc1ccc(C(=O)N2CCCC(O)c3cc(Cl)ccc32)c(C)c1` (stereo not given) [Tolvaptan]: 68% (inactive); `Cc1[nH]c2ccccc2c1CCNCc1ccc(/C=C/C(=O)NO)cc1` [Panobinostat (LBH589)]: 34.1% (inactive). As to `CC(C)C[C@H](NC(=O)[C@@H](NC(=O)c1cccc(-c2ccccc2)n1)[C@@H](C)O)B(O)O`, the HSV-1 infection is 106% (inactive).

For the molecule `CN(C(=O)c1ccc(F)cc1C(F)(F)F)C1CCN(c2nnc(-c3ccnn3C)c3ccccc23)CC1`, the HSV-1 infection is 113% (inactive). In the case of `Cc1cn([C@@H]2C[C@@H](O)[C@H](CO)O2)c(=O)[nH]c1=O` [Telbivudine] it was 139% (inactive); in that of `Cc1cn([C@H]2O[C@@H](CO)[C@H](O)[C@H]2F)c(=O)[nH]c1=O` [Clevudine], 114% (inactive).

Take `O=c1[nH]c(=O)n([C@H]2C[C@H](O)[C@@H](CO)O2)cc1I` [Idoxuridine]: the HSV-1 infection was 2.44% (active). In the case of `Cc1cn([C@H]2C[C@H](N=[N+]=[N-])[C@@H](CO)O2)c(=O)[nH]c1=O` [Zidovudine] it was 89.6% (inactive). On to `O=c1[nH]c(=O)n([C@H]2C[C@H](O)[C@@H](CO)O2)cc1C(F)(F)F` [Trifluridine], for which the HSV-1 infection was 20.6% (inactive). `O=c1[nH]c(=O)n([C@H]2C[C@H](O)[C@@H](CO)O2)cc1/C=C/Br` [Brivudine]: the HSV-1 infection was 2.36% (active).

The values are drawn from the supplement of paper PMC11537057.
